Laboratory results as given in ChEMBL document CHEMBL1961873, “Compounds: GSK PKIS; Assays: Nanosyn kinase panel” (2012).

Molecular target: T1, Serine/threonine-protein kinase TBK1 (Homo sapiens) (UniProt Q9UHD2)
T1 sequence (whole entry): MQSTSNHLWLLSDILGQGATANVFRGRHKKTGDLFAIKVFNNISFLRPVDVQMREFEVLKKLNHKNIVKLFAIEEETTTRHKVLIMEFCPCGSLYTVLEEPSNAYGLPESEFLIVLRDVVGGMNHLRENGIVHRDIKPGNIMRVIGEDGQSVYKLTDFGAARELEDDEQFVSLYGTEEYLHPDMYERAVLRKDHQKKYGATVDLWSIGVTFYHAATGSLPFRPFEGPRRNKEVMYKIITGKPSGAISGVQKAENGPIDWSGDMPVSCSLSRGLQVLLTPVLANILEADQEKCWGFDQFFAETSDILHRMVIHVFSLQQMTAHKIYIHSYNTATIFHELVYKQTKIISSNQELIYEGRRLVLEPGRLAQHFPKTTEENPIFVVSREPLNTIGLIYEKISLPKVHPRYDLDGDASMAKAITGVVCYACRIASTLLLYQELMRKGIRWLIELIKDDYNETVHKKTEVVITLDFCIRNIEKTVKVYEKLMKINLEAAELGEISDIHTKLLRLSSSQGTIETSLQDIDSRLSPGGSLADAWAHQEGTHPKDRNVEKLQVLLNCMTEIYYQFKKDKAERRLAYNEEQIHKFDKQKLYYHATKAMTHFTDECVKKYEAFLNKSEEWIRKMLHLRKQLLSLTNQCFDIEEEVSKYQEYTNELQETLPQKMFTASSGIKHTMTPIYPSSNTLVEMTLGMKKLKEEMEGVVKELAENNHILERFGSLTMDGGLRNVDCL
Settings: at 1 µM
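Note: values are mean inhibition of TBK1, screened as part of the GSK published kinase inhibitor set.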

Compared with `CCCN(CCS(C)(=O)=O)Cc1ccc(-c2ccc3ncnc(Nc4ccc(OCc5cccc(F)c5)c(Cl)c4)c3c2)o1`, `O=S(=O)(CCNCc1ccc(-c2ccc3ncnc(Nc4ccc(OCc5cccc(F)c5)c(Cl)c4)c3c2)o1)c1ccccc1` is higher in inhibition: 5.16% for the first, 5.89% for the second.

First: CCn1c(-c2nonc2N)nc2c(C#CC(C)(C)O)ncc(OC3CCNCC3)c21
Second: CCn1c(-c2nonc2N)nc2c(C#CC(C)(C)O)nc(OC[C@H](N)c3ccccc3)cc21
The inhibition of the first is higher: 45.9% for the first, 6.85% for the second.

Going from `CC(=O)Nc1cccc(C#Cc2cncnc2Nc2ccc(OCc3cccc(F)c3)c(Cl)c2)c1` to `CC(=O)NCc1cccc(C#Cc2cncnc2Nc2ccc(OCc3cccc(F)c3)c(Cl)c2)c1`, the inhibition rises from 3.45% to 4.8%.

Compared with `Cc1ccc(O)cc1Nc1ccnc2cc(-c3ccccn3)ccc12`, `COc1ccc(-c2cc(-c3c[nH]nc3-c3ccccn3)ccn2)cc1` is lower in inhibition: 6.68% for the first, 6.38% for the second.

Compared with `CCn1c(-c2nonc2N)nc2cnc(Oc3cccc(NC(=O)c4ccc(N(C)C)cc4)c3)cc21`, `COc1ccc(CNC(=O)c2ccc(-c3cc(-c4nnc(C)o4)ccc3C)cc2)cc1` is lower in inhibition: 6.31% for the first, 4.66% for the second.

Going from `NC(=O)c1sc(-n2cnc3ccc(C(F)(F)F)cc32)cc1OCc1ccccc1Br` to `CCOc1ccc2c(-c3ccnc(Nc4cccc(C(F)(F)F)c4)n3)cnn2n1`, the inhibition rises from 2.04% to 13.1%.

Compared with `CCc1nn2ncccc2c1-c1ccnc(NC2CC2)n1`, `c1cc(-c2cnn3nc(N4CCOCC4)ccc23)nc(NC2CC2)n1` is higher in inhibition: 3.02% for the first, 6.36% for the second.

Compared with `N#Cc1c(NC(=O)CN2CCOCC2)sc2c1CCCC2`, `CCN1CCC(CC(=O)Nc2n[nH]c3nnc(-c4cccc(F)c4F)cc23)CC1` is lower in inhibition: 4.24% for the first, 4.19% for the second.

Compared with `CN(C)CCOc1ccc(-c2nc(-c3ccncc3)c(-c3ccc4c(c3)CC/C4=N\O)[nH]2)cc1`, `COc1cccc(-c2c[nH]c3c(N/N=C/c4ccncc4)ncnc23)c1` is higher in inhibition: 3.98% for the first, 34.6% for the second.

Compared with `CNC(=O)c1cncc(/C=C/c2ccccc2Cl)c1`, `COc1cc(/C=N/Nc2ncnc3[nH]ncc23)ccc1O` is higher in inhibition: 4.1% for the first, 21.1% for the second.

Compared with `c1ccc(-c2nc3n(c2-c2ccc4c(c2)OCO4)CCC3)nc1`, `Nc1nc(-c2cccc(Cl)c2)c(-c2ccc3ncccc3n2)s1` is higher in inhibition: 2.71% for the first, 4.37% for the second.

Going from `Fc1cccc(COc2ccc(Nc3ncnc4sc(-c5ccco5)cc34)cc2Cl)c1` to `CCNC(=O)O[C@H]1CN[C@H](C#Cc2cc3ncnc(Nc4ccc(OCc5cccc(F)c5)c(Cl)c4)c3s2)C1`, the inhibition rises from 2.89% to 3.67%.

First: CC(C)(CO)CNC(=O)c1ccc2c(c1)/C(=N/Nc1ccc(S(N)(=O)=O)cc1)C(=O)N2
Second: Cc1cccc2c1NC(=O)/C2=N\Nc1ccc(S(N)(=O)=O)cc1
The inhibition of the first is higher: 63.4% for the first, 3.42% for the second.

First: CS(=O)(=O)CCNCc1ccc(-c2ccc3ncnc(Nc4ccc(OCc5ccccc5)c(C(F)(F)F)c4)c3c2)o1
Second: CS(=O)(=O)CCNCc1coc(-c2ccc3ncnc(Nc4ccc(OCc5ccccc5)cc4)c3c2)c1
The inhibition of the first is lower: 1.05% for the first, 2.44% for the second.

Compared with `CCN(CC)S(=O)(=O)c1ccc(OC)c(Nc2ncc(-c3ccccc3)o2)c1`, `CN1CCC(n2cnc(-c3ccc(F)cc3)c2-c2ccnc(Nc3ccccc3)n2)CC1` is lower in inhibition: 4.22% for the first, 2.8% for the second.

Compared with `Clc1ccc(-c2nn3ncccc3c2-c2ccnc(Nc3ccccc3)n2)cc1`, `COc1cccc(-n2ncc3c(N/N=C/c4ccc(F)cc4)ncnc32)c1` is higher in inhibition: 2.57% for the first, 6.85% for the second.

`COc1cc(N2CCN(C(C)C)CC2)ccc1Nc1nc(Nc2ccc(F)cc2C(N)=O)c2cc[nH]c2n1` showed an inhibition of 6.76%.
